About 79,000 compounds went through this panel and 15% of them were active in at least one assay; those are over-represented in the sample as a whole. Values without a mark were called inactive. Calls of active or inactive are those of the source. Rule as the data show it: active = growth inhibition above about 70%; inactive = the rest.
Tests used:
[1] = NCI Yeast Anticancer Drug Screen. Data for the rad50 strain (AID 155);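 also: 0% = growth of vehicle-only cultures of the same strain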; conditions: S. cerevisiae rad50 strain growth inhibition, stronger effect = higher value; at 50.0 µM unless noted
Method in brief: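 Compounds were tested on a yeast strain with an engineered DNA damage repair alteration; the reported value is growth inhibition normalised to vehicle treatment.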

[2] = NCI Yeast Anticancer Drug Screen. Data for the mec2-1 strain (AID 157); conditions: S. cerevisiae mec2-1 strain, stronger effect = higher value; at 50.0 µM unless noted
Method in brief: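 Each compound was tested on mec2-1 yeast, a strain altered in DNA damage repair or cell cycle control. Growth inhibition is reported relative to vehicle.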

[3] = NCI Yeast Anticancer Drug Screen. Data for the sgs1 mgt1 strain (AID 161);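 also: 0% = growth of cultures given vehicle only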; conditions: S. cerevisiae sgs1 mgt1 strain, stronger effect = higher value; at 50.0 µM unless noted
Method in brief: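 Inhibition of yeast growth, normalised to vehicle-treated controls, is reported for a strain bearing genetic alterations in DNA damage repair.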

[4] = NCI Yeast Anticancer Drug Screen. Data for the cln2 rad14 strain (AID 165);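 also: 0% = growth equal to vehicle treated cultures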; conditions: S. cerevisiae cln2 rad14 strain, stronger effect = higher value; at 50.0 µM unless noted
Method in brief: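 Test compounds were added to cln2 rad14 yeast cultures; inhibition of growth was then determined by comparison with vehicle treatment.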

[5] = NCI Yeast Anticancer Drug Screen. Data for the bub3 strain (AID 167); conditions: S. cerevisiae bub3 mutant strain, stronger effect = higher value; at 50.0 µM unless noted
Method in brief: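 Growth of a checkpoint-deficient yeast mutant is measured after compound exposure. Values represent inhibition relative to vehicle.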

[6] = NCI Yeast Anticancer Drug Screen. Data for the mlh1 rad18 strain (AID 175); conditions: S. cerevisiae mlh1 rad18 strain growth inhibition, stronger effect = higher value; at 50.0 µM unless noted
Method in brief: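 Inhibition values reflect reduced growth of mutant yeast versus vehicle-treated controls following compound exposure; the mutations affect DNA damage repair.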

CC1CC(OCCO)CC(C)(C)C1 (stereo not given)
growth inhibition [1]: 13%
growth inhibition [2]: 0.5%
growth inhibition [3]: 6.95%
growth inhibition [4]: -8.8%
growth inhibition [5]: 14.9%
growth inhibition [6]: 7.2%

O=C(Cc1ccccc1)N/N=C(/c1nc2ccc([N+](=O)[O-])cc2[nH]c1=O)C(O)c1ccccc1Cl (stereo not given)
growth inhibition [1]: 0.8%
growth inhibition [2]: 2.6%
growth inhibition [3]: 6.8%
growth inhibition [4]: 2.2%
growth inhibition [5]: 5.7%
growth inhibition [6]: 16.1%

C[C@H](C(=O)O)C(=O)NC(=O)N(Cc1ccccc1)N=O
growth inhibition [1]: -24%
growth inhibition [2]: -24.6%
growth inhibition [3]: -26.8%
growth inhibition [4]: 14.3%
growth inhibition [5]: -1.25%
growth inhibition [6]: -8.3%

CCCCCC=C(C(=O)OCC)C(=O)OCC
growth inhibition [1]: 22.9%
growth inhibition [2]: -1.7%
growth inhibition [3]: -4.15%
growth inhibition [4]: 12.3%
growth inhibition [6]: 11.1%

Cn1c2ccccc2c(=O)c2[nH]c3ccccc3c21
growth inhibition [1]: 77.1% (active)
growth inhibition [2]: 78.5% (active)
growth inhibition [3]: 84.2% (active)
growth inhibition [4]: 63.5%
growth inhibition [5]: 83.3% (active)
growth inhibition [6]: 76.8% (active)

C=CCSCc1ccccc1
growth inhibition [1]: 4.55%
growth inhibition [2]: 2.95%
growth inhibition [3]: -13.6%
growth inhibition [4]: 3.8%
growth inhibition [6]: 19.7%

Cc1ccc(C)c(CCCCS(=O)(=O)O)c1
growth inhibition [1]: -27.9%
growth inhibition [2]: -8.1%
growth inhibition [3]: -5.75%
growth inhibition [4]: -40.4%
growth inhibition [6]: -7.6%

Cc1nc(CO)c(-c2ccc([N+](=O)[O-])cc2)o1
growth inhibition [1]: 0.4%
growth inhibition [2]: -4%
growth inhibition [3]: -8.75%
growth inhibition [4]: -20.4%
growth inhibition [6]: -1.5%

O=c1cc2ccc(Cl)cc2n[nH]1
growth inhibition [1]: 8.1%
growth inhibition [2]: 2.7%
growth inhibition [3]: 2.05%
growth inhibition [4]: -33.4%
growth inhibition [6]: 4.5%

CCC1CC(C)=CCN1S(=O)(=O)c1ccc(C)cc1 (stereo not given)
growth inhibition [1]: -12.6%
growth inhibition [2]: -2.3%
growth inhibition [3]: 4.4%
growth inhibition [4]: 18.6%
growth inhibition [6]: 2.35%

Cc1ccc(-c2nc3ccc(Cl)cc3[nH]2)cc1
growth inhibition [1]: -10.7%
growth inhibition [2]: 9.1%
growth inhibition [3]: 41.6%
growth inhibition [4]: 17.1%
growth inhibition [6]: 42.1%

Cc1ccc(C)c(NC(=O)Nc2ccccc2)c1
growth inhibition [1]: 3.3%
growth inhibition [2]: 4.25%
growth inhibition [3]: -7.2%
growth inhibition [4]: -25.1%
growth inhibition [6]: 1%

CC(C)NCC(O)COc1cccc2[nH]c3ccccc3c12 (stereo not given)
growth inhibition [1]: -2.75%
growth inhibition [2]: -8.45%
growth inhibition [3]: -8.5%
growth inhibition [4]: -36.4%
growth inhibition [6]: -0.4%

COc1ccc(-c2sc(C)nc2O)cc1
growth inhibition [1]: 7.75%
growth inhibition [2]: 2.35%
growth inhibition [3]: 0.3%
growth inhibition [4]: -20.8%
growth inhibition [6]: 7.2%

CCCCOC/N=C(/N)NC#N
growth inhibition [1]: 10.9%
growth inhibition [2]: 2.15%
growth inhibition [3]: -5.2%
growth inhibition [4]: 28.6%
growth inhibition [6]: 17.7%

O=C(CCS(=O)(=O)CCC(=O)c1ccccc1)c1ccccc1
growth inhibition [1]: -12.3%
growth inhibition [2]: 11.8%
growth inhibition [3]: 2.25%
growth inhibition [4]: -6.35%
growth inhibition [6]: 3.1%

CCOC(=O)CC(CC(=O)OCC)NC(=O)c1ccc(N(C)C(=O)OCc2ccccc2)cc1
growth inhibition [1]: 40.1%
growth inhibition [2]: 5.55%
growth inhibition [3]: 34.9%
growth inhibition [4]: 32.9%
growth inhibition [5]: 14.7%
growth inhibition [6]: 39.9%

CCOC(=O)/C(SC#N)=C(/N)N1CCCC1
growth inhibition [1]: -12.2%
growth inhibition [2]: -43.8%
growth inhibition [3]: -4%
growth inhibition [4]: 9.95%
growth inhibition [6]: -14.2%

CCCCCCC1(C)NC(=O)NC1=O (stereo not given)
growth inhibition [1]: -20.2%
growth inhibition [2]: -11.8%
growth inhibition [3]: -2.15%
growth inhibition [4]: -77.1%
growth inhibition [6]: -8.3%

COc1ccc(NC(=O)CC(=O)N2N=C(N3c4ccccc4Sc4ccccc43)CC2c2ccccc2)cc1 (stereo not given)
growth inhibition [1]: 8.65%
growth inhibition [2]: -4.1%
growth inhibition [3]: 0.8%
growth inhibition [4]: 14.2%
growth inhibition [6]: -3.6%

CC(=O)C1=CC2(OC3CCC(O)(C(=O)CO)C(C)O3)C(=O)c3c(cc4cccc(O)c4c3O)CC2C(O)C1O (stereo not given)
growth inhibition [1]: -6.2%
growth inhibition [2]: -1.05%
growth inhibition [3]: 2.9%
growth inhibition [4]: -21.2%
growth inhibition [6]: 9.65%

Cc1ccc(NC(=O)c2ccc(OP(=O)(O)Nc3ccc(C)cc3)cc2)cc1
growth inhibition [1]: -22.6%
growth inhibition [2]: -21.8%
growth inhibition [3]: -8.05%
growth inhibition [4]: -3.15%
growth inhibition [6]: -4.1%

Reference: PubChem BioAssay (NCI)
